High-throughput results deposited in PubChem BioAssay by National Center for Advancing Translational Sciences (NCATS).
An excerpt weighted towards active compounds, which were near 5.7% of everything screened.
B2AR arrestin = beta2AR (human) beta-arrestin recruitment activity | P07550 | beta-arrestin recruitment to beta2AR, cell-based reporter | Potency, µM (highest dose often 46.1 µM), hits mostly activators | 0.02% of 330,000 active | AID 492947; note: nearly all actives have a fitted effect of over 65% in size
Gal4-VP16 FLuc = counter-screen for ROR gamma inhibitors: Gal4-VP16 reporter. Drosophila S2 Gal4-VP16 UAS-luciferase, luminescence, 20 h. Potency, µM (titrated, usually from 53.6 µM), most hits filed as inhibitors. 3.5% of 310,000 active. AID 2546;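 note: Gal4-VP16 expression switched on by copper sulfate through the metallothionein promoter; nearly all actives have a fitted effect of over 50% in size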
NPSR antagonist = neuropeptide S receptor (human) antagonism, cAMP | Q6W5P4 | CHO-NPSR cells, cAMP TR-FRET, antagonist mode | Potency, µM (top dose mostly 38.3 µM), usual class: inhibitors | 1% of 220,000 active | AID 1461; note: nearly all actives have a fitted effect of over 50% in size
Target sequence (Q6W5P4 whole entry, looked up): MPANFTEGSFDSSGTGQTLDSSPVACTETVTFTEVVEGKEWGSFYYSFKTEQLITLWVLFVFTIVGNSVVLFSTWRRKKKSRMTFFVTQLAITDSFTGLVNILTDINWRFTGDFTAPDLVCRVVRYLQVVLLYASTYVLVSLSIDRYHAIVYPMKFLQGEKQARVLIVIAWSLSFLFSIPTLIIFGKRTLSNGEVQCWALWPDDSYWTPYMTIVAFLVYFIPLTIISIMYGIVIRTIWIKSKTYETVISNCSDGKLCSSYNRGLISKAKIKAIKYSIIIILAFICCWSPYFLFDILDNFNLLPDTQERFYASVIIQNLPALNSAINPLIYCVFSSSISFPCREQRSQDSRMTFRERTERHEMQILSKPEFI
RORgamma inh = ROR gamma (mouse) transcription inhibition. P51450. Drosophila S2 Gal4-RORgamma UAS-luciferase reporter, 20 h. Potency, µM (series often up to 53.6 µM), hits mostly inhibitors. 5.4% of 310,000 active. AID 2551; note: nearly all actives have a fitted effect of over 60% in size
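Drosophila S2 cells stably expressing Gal4-DBD/mouse RORγ fusion under metallothionein promoter plus UAS-luciferase; compound 1 h, then 700 uM CuSO4 induction for 20 h at ambient temperature; inhibition read as reduced luminescence.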
Of the large screens only hits and unclear results are named; the others gave an inactive call. Calls come from the whole dose curve; as a rule, active = well fitted curve in the direction sought with a large enough effect; inconclusive = small, poorly fitted or top-dose-only effect, or another doubt; inactive = no such curve, though single readings can be large; an effect the other way counts as inactive or inconclusive.

N#CCCN1CCCN(CCC#N)CCN(CCC#N)CCCN(CCC#N)CC1	none (no result: NPSR antagonist)
C/C(=N\Nc1cccc2cccnc12)c1ccc[nH]1	RORgamma inh 3.5µM
NC(=O)N/N=C/c1ccc(-c2cccc(C(F)(F)F)c2)o1	none
COc1ccc(CCNC(=S)Nc2ccc(OC)cc2)cc1	Gal4-VP16 FLuc 10µM, RORgamma inh 3.5µM
Cc1cccc(C(=O)Oc2cccc3c(O)cccc23)c1	Gal4-VP16 FLuc inconclusive (no result: NPSR antagonist)
O=c1cc(-c2cccc(-c3ccc(C(F)(F)F)cc3)c2)c2cc3c(cc2o1)OCO3	none (no result: B2AR arrestin, NPSR antagonist)
O=[N+]([O-])c1ccc(O)c(-c2cc(C(F)(F)F)nc(-c3ccccc3)n2)c1	Gal4-VP16 FLuc 2.82µM, RORgamma inh 1.12µM (no result: NPSR antagonist)
O=C(NC(=S)NCCC1=CCCCC1)c1ccccc1Br	Gal4-VP16 FLuc 3.2µM, NPSR antagonist inconclusive, RORgamma inh 3.5µM
C=CCNC(=S)NNc1nc(Nc2ccccc2)nc(N2CCCCC2)n1	Gal4-VP16 FLuc inconclusive, NPSR antagonist inconclusive, RORgamma inh 4µM
Cc1ccsc1/C=N/NC(=O)c1ccc(Cn2cc(Br)cn2)o1	Gal4-VP16 FLuc inconclusive, RORgamma inh 12.6µM
Cc1ccc(NC(=S)NCCc2ccc(S(N)(=O)=O)cc2)cc1C	RORgamma inh inconclusive
CCn1cc(-c2cc(C(=O)O)c3ccccc3n2)c(C)n1	RORgamma inh inconclusive
O=c1[nH]ccc2c(S(=O)(=O)N3CCCNCC3)cccc12	none (no result: B2AR arrestin, NPSR antagonist)
Cc1cccc(CNc2cc(-c3ccccc3C)ncn2)c1	none (no result: B2AR arrestin, NPSR antagonist)
Cc1ccc2oc(-c3ccccc3)nc2c1	Gal4-VP16 FLuc inconclusive, RORgamma inh inconclusive
CC1(C)CC(=O)C2=C(C1)NC(SCC(=O)Nc1ccccc1)=C(C#N)C21CCCCC1	NPSR antagonist inconclusive
CCCc1nnc(NC(=O)CCC(=O)N2CCN(c3ccccc3)CC2)s1	none (no result: NPSR antagonist)
CC1(CC(=O)N/N=C/c2cc([N+](=O)[O-])c(O)cc2O)OCCO1	Gal4-VP16 FLuc inconclusive, RORgamma inh 5.62µM
O=C(c1ccco1)N1CCC2(CC1)CN(c1ccccc1)C2	none (no result: B2AR arrestin, NPSR antagonist)
COCCN(CCOC)c1ncnc2c1cnn2-c1ccccc1	none
O=C(CN1CCN(Cc2ccccc2)CC1)N/N=C/c1ccc(Br)s1	Gal4-VP16 FLuc 10µM, RORgamma inh 5.62µM
O=C(NNC(=S)Nc1ccc(Br)cc1Cl)c1ccncc1	Gal4-VP16 FLuc 20µM
C(=N\N=C\c1ccccn1)/c1ccccn1	none (no result: NPSR antagonist)
COc1ccc(C(=O)NC(=S)NCc2cccnc2)cc1Br	Gal4-VP16 FLuc inconclusive, RORgamma inh inconclusive
CC(C)(C)C(=O)Nc1ccc(C(=O)Nc2cccc(Oc3ccc(C(=O)O)c(C(=O)O)c3)c2)cc1	Gal4-VP16 FLuc 11µM, RORgamma inh inconclusive (no result: NPSR antagonist)
CC(C)C[C@H](NC(=O)CNC(=O)[C@H](CCC(N)=O)NC(=O)[C@H](CC(C)C)NC(=O)[C@H](CC(C)C)NC(=O)[C@H](CCCNC(=N)N)NC(=O)[C@H](CCC(N)=O)NC(=O)[C@H](CC(C)C)NC(=O)[C@H](CCCNC(=N)N)NC(=O)[C@H](C)NC(=O)CNC(=O)[C@H](CCC(=O)O)NC(=O)[C@H](CCCNC(=N)N)NC(=O)[C@H](CC(C)C)NC(=O)[C@H](CCCNC(=N)N)NC(=O)[C@H](CO)NC(=O)[C@H](CC(C)C)NC(=O)[C@H](CCC(=O)O)NC(=O)[C@H](CO)NC(=O)[C@@H](NC(=O)[C@H](Cc1ccccc1)NC(=O)[C@@H](NC(=O)CNC(=O)[C@H](CC(=O)O)NC(=O)[C@H](CO)NC(=O)[C@@H](N)Cc1cnc[nH]1)[C@@H](C)O)[C@@H](C)O)C(=O)N[C@H](C(N)=O)C(C)C	none (no result: B2AR arrestin, NPSR antagonist)
CC(C)(C)C1CCc2c(sc3ncn(N)c(=N)c23)C1 (stereo not given)	RORgamma inh inconclusive
CCC(=O)NC1=C(Cl)C(=O)C(NC(=O)CC)=C(Cl)C1=O	Gal4-VP16 FLuc 7.08µM, NPSR antagonist inconclusive, RORgamma inh 2.82µM
O=C(Nc1nc2ccccc2[nH]1)c1ccccc1O	Gal4-VP16 FLuc 6.3µM, RORgamma inh 13µM (no result: NPSR antagonist)
Cc1ccc(NC(=O)C2CSC3(C)CCC(=O)N23)cc1S(=O)(=O)N1CCCCCC1 (stereo not given)	none (no result: Gal4-VP16 FLuc, NPSR antagonist, RORgamma inh)
COc1ccc(C(=O)NC(=S)N2CCOCC2)cc1[N+](=O)[O-]	Gal4-VP16 FLuc 2.8µM, RORgamma inh 2.2µM (no result: NPSR antagonist)
Cc1ccc(NC(=O)C2=C(c3ccccc3)S(=O)(=O)CCS2(=O)=O)cc1	Gal4-VP16 FLuc 5.01µM, NPSR antagonist 10µM, RORgamma inh 0.631µM
CC(C)(C)n1ncc2c(=O)n(CC(=O)OCc3ccccc3)cnc21	Gal4-VP16 FLuc 1.6µM, RORgamma inh 8.9µM
NC(=S)N/N=C1/CCSc2ccc3ccccc3c21	Gal4-VP16 FLuc 3.2µM, RORgamma inh 0.63µM
CSCC[C@H](NC(=O)[C@@H]1CCCN1C(=O)[C@H](CCCN=C(N)N)NC(=O)[C@H](CC(C)C)NC(=O)[C@@H]1CCCN1C(=O)[C@@H](NC(=O)[C@@H](N)CCC(N)=O)C(C)C)C(=O)N[C@H](C(=O)N[C@@H](Cc1ccc(O)cc1)C(=O)N[C@@H](CCCCN)C(=O)O)[C@@H](C)O	none (no result: B2AR arrestin, NPSR antagonist)
CC(c1ccc(F)cc1)n1c(-c2cccs2)n[nH]c1=S (stereo not given)	Gal4-VP16 FLuc 10µM, RORgamma inh 2.8µM
CCOC(=O)c1c(NC(=S)NC(C)=O)sc(C)c1C	Gal4-VP16 FLuc 11.2µM, RORgamma inh 7.94µM
C=CCc1cccc(/C=N/NC(=O)C(C)Nc2cccc(C)c2)c1O (stereo not given)	Gal4-VP16 FLuc 2.51µM, RORgamma inh 0.0398µM
